Screens: PubChem BioAssay, National Center for Advancing Translational Sciences (NCATS)
JMJD2A Tudor inh – blocks the human JMJD2A Tudor domain. AlphaScreen JMJD2A-Tudor / H3K4me3 peptide binding. Potency, µM (doses to about 114 µM), for inactives: at the top dose activity change, negative = inhibition, hits mostly inhibitors. hit rate 4.4% among 390,000. AID 504339; also: % is scaled to controls: 0 for no effect and ±100 for the full control effect; nearly all actives have a fitted effect of over 50% in size
ALOX12 inh – ALOX12 (human) lipoxygenase inhibition | hit rate 1.1% among 580,000 | P18054 | purified 12hLO, xylenol orange hydroperoxide absorbance | Potency, µM (series often up to 108 µM), without a hit: top-dose activity change, negative = inhibition, most hits filed as inhibitors | AID 1671190; also: % is scaled to controls: 0 for no effect and ±100 for the full control effect
Target sequence (P18054 whole entry, looked up): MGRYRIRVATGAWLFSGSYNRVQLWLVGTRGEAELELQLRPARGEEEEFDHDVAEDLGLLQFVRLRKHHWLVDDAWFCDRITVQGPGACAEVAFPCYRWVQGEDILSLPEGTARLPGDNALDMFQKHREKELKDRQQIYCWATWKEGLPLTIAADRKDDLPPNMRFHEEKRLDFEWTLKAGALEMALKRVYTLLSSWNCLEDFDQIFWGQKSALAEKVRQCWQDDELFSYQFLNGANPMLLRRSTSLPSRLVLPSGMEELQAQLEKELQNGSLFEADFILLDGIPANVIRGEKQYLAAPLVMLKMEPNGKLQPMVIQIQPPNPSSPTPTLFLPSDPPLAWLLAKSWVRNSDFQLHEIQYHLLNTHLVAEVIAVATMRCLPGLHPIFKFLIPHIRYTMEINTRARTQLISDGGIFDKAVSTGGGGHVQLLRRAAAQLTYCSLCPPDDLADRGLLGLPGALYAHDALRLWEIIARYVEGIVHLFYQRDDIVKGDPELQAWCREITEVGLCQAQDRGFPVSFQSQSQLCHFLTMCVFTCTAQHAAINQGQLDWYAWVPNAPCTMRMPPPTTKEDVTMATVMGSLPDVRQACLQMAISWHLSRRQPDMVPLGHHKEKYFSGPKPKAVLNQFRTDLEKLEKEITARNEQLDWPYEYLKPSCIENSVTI
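Purified human 12hLO (150 nM final) in 25 mM Hepes, 0.01% Triton X-100, pH 7.0 was preincubated 15 min at room temperature with compound. Then 40 uM arachidonic acid was added, 30 min. Hydroperoxide was read by Fe-XO absorbance ratio 573/405 nm.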
BAZ2B block – inhibitors of human BAZ2B bromodomain; hit rate 4.4% among 360,000; Potency, µM (titrated, usually from 114 µM), inactives show at the top dose activity change, negative = inhibition, hits mostly inhibitors; Q9UIF8; AID 504333; AlphaScreen BAZ2B-H3K14Ac peptide displacement; also: % is scaled to controls: 0 for no effect and ±100 for the full control effect; nearly all actives have a fitted effect of over 60% in size
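Complex of BAZ2B and biotin-H3K14Ac (50 nM apiece) forms over 30 min at RT, then faces library compounds up to 110 uM for another 30 min; AlphaScreen beads added, 20 min dark incubation, luminescence read.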
Sfp inh – Sfp phosphopantetheinyl transferase inhibition. Biochemical Sfp PPTase activity, qHTS. Potency, µM, inactives show largest response in the series, negative = inhibition, hits mostly inhibitors. hit rate 3.5% among 310,000. AID 1490;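 also: the enzyme is Sfp with the accession as filed and its product quenches rhodamine fluorescence; 0% = enzyme reaction without inhibitor and -100% = no enzyme wells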
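Fluorescence-quenching assay with 15 nM Sfp, 5 uM rhodamine-CoA and 12.5 uM BHQ-2-labelled ybbR peptide in pH 7.6 Hepes/MgCl2 buffer. Enzyme was pre-incubated with compound for 15 min at room temperature. Rate was taken from the 30-min fluorescence change (525/598 nm).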
G9a block – G9a (human) methyltransferase inhibition | Potency, µM (titrated, usually from 102 µM), for the others: at the top dose activity, negative = inhibition, actives largely listed as inhibitors | hit rate 8.8% among 350,000 | AID 504332 | Q96KQ7 | G9a H3K9 monomethylation, AlphaScreen, 2 h; also: % is scaled to controls: 0 for no effect and ±100 for the full control effect; nearly all actives have a fitted effect of over 75% in size
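Chemiluminescent proximity detection of H3K9 monomethylation, read after 10 min bead incubation in the dark. Reaction: 20 nM G9a, 500 nM biotin-H3K9 peptide, 20 uM SAM cofactor, 2 h, room temperature, following 15 min enzyme-compound preincubation.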
HP1b chromo inh – blocks HP1-beta chromodomain binding to methylated histone tails. AID 540317. AlphaScreen HP1-beta / biotin-H3K9me3 peptide binding. Potency, µM (highest dose often 114 µM), without a hit: top-dose activity change, negative = inhibition, actives largely listed as inhibitors. P83916. hit rate 0.56% among 390,000; also: nearly all actives have a fitted effect of over 70% in size
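Compound inhibition of the preformed complex between 50 nM HP1-beta and 50 nM biotinylated H3K9me3 peptide was read by AlphaScreen. Buffer was PBS pH 7.4 with 0.01% Tween-20. Incubations ran 30 min at room temperature, with 10 ug/mL donor/acceptor beads.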
The depositor's hits bear a star; ! = not confirmed by another sample; [ ] = dose if it differs, or a comment. In the library only some 8.7% were active in any assay of this set; here they are far more common. Calls follow the shape of the dose curve; as a rule, active = well fitted curve in the direction sought with a large enough effect; inconclusive = small, poorly fitted or top-dose-only effect, or another doubt; inactive = no such curve, though single readings can be large; an effect the other way counts as inactive or inconclusive. Potency is read from the fitted curve at half-maximal effect.

`C#CCNC(=O)C1CN(c2cccc(Cl)c2)C(=O)N1` (centres undefined) gave ALOX12 inh 50µM*!.
Screening CCC(=O)N1CCc2cc(S(=O)(=O)NCCC(=O)Nc3ccc(N(CC)CC)cc3C)ccc21 returned JMJD2A Tudor inh inconclusive, ALOX12 inh 0%, G9a block 10µM* and HP1b chromo inh -14%.
`Cc1ccsc1C(=O)NC(CC(=O)O)c1cccs1` (centres undefined) gave ALOX12 inh 36%.
`O=C(C[n+]1cccc2ccccc21)c1ccccc1` gave JMJD2A Tudor inh 1%[57.1 µM], ALOX12 inh -3%, BAZ2B block 11%, Sfp inh inconclusive, G9a block 45µM* and HP1b chromo inh 47%.
`CC(C)C(=O)NCCNC(=O)NC(CN(C)C)c1ccccc1` (centres undefined) gave ALOX12 inh -2%.
Screening C/C(=N\Nc1nccnc1Cl)c1ccc([N+](=O)[O-])cc1 returned JMJD2A Tudor inh -14%, ALOX12 inh 463%, BAZ2B block -19%, Sfp inh 79µM*, G9a block 18%[59 µM] and HP1b chromo inh -4%.
`O=C(CCC1CCCN(S(=O)(=O)c2ccccc2F)C1)NC1CCCCC1` (centres undefined) gave ALOX12 inh 29%.
`O=C(O)CCc1ccc(-c2ccc(Br)cc2)n1-c1ccccc1O` gave JMJD2A Tudor inh -30%, ALOX12 inh inconclusive, BAZ2B block -37%, G9a block inconclusive and HP1b chromo inh -4%.
Screening O=C(O)c1ccc(C2CCCN(C(=O)CCCn3cncn3)C2)cc1 (centres undefined) returned ALOX12 inh 69%.
Screening CCOC(=O)CCCCC(=O)c1[nH]c(=O)[nH]c1CSc1nc2ccccc2[nH]1 returned JMJD2A Tudor inh 79µM*, ALOX12 inh -26%, BAZ2B block inconclusive, Sfp inh -12%, G9a block 1.6µM* and HP1b chromo inh 21%.
Screening COc1ccc(Cl)cc1NC(=O)COC(=O)Cc1cccs1 returned JMJD2A Tudor inh 21%, ALOX12 inh 11%, BAZ2B block 15%, G9a block -4%[0.501 µM] and HP1b chromo inh 47%.
For COc1ccc(/C=N/N2CCOCC2)cc1O the results were JMJD2A Tudor inh 0%, ALOX12 inh 7%, BAZ2B block 0%, Sfp inh 19%, G9a block -17%[59 µM] and HP1b chromo inh 34%.
Screening Cc1ccc(F)cc1NC(=O)c1cc(-c2ccc[nH]2)n[nH]1 returned ALOX12 inh 16µM*.
`CCC1(c2ccc(Cl)cc2)NC(=S)N(c2ccc(C)cc2)N1` (centres undefined) gave JMJD2A Tudor inh 79µM*, ALOX12 inh 28µM*, BAZ2B block -35%, Sfp inh inconclusive, G9a block 28µM* and HP1b chromo inh 9%.
Screening CCCc1[nH]nc2c1C(c1ccc(O)cc1OCC)C(C#N)=C(N)O2 (centres undefined) returned JMJD2A Tudor inh -18%, ALOX12 inh 0%, BAZ2B block 79µM*, Sfp inh 8%, G9a block inconclusive and HP1b chromo inh 5%.
CCSc1nnc(-c2cccnc2)n1Cc1ccco1 was read as JMJD2A Tudor inh -18%, ALOX12 inh -2%, BAZ2B block -2%, Sfp inh 40µM*, G9a block -21%[59 µM] and HP1b chromo inh 5%.
Screening O=C1NC[C@@H](CCC(=O)N2CCN(c3ccccc3)CC2)N2C[C@@H](NCc3ccc(CO)o3)C[C@@H]12 returned ALOX12 inh 10%.
CC(C)c1ccc(NS(=O)(=O)c2ccc(N3C(=O)CCC3=O)cc2)cc1 was read as JMJD2A Tudor inh -19%, ALOX12 inh 131%, BAZ2B block -5%, Sfp inh -3% and HP1b chromo inh 7%.
Screening S=C(SSC(=S)N1CCOCC1)N1CCOCC1 returned ALOX12 inh 5µM*.
`CCN(C(=O)CSc1nnc(-c2ccc(F)cc2)c2ccccc12)C1CCS(=O)(=O)C1` (centres undefined) gave JMJD2A Tudor inh -22%, ALOX12 inh 5%, BAZ2B block -11%, Sfp inh -9%, G9a block 35µM* and HP1b chromo inh 15%.
CCC(=O)Nc1ccc(NC(=S)NC(=O)/C=C/c2ccco2)cc1 was read as JMJD2A Tudor inh inconclusive, ALOX12 inh inconclusive, BAZ2B block -31%, Sfp inh -2%, G9a block -9%[0.501 µM] and HP1b chromo inh -9%.
`O=C(O)c1ccccc1C(=O)NNc1ccc(Cl)cc1Cl` gave JMJD2A Tudor inh -9%, ALOX12 inh inconclusive, BAZ2B block -28%, Sfp inh 14%, G9a block 2.8µM* and HP1b chromo inh 35%.
For Cc1noc(NS(=O)(=O)c2ccc(N/C=C\C(=O)c3ccc(F)cc3)cc2)c1C the results were JMJD2A Tudor inh -20%[57.1 µM], ALOX12 inh inconclusive, BAZ2B block inconclusive, Sfp inh -15% and HP1b chromo inh 0%.
`O=S(=O)(c1cccs1)N1CCN(c2ccc(F)cc2)CC1` gave JMJD2A Tudor inh -4%, ALOX12 inh 7%, BAZ2B block -2%, Sfp inh 26%, G9a block 9% and HP1b chromo inh 8%.
COc1ccc(-c2cc(=O)oc3cc(OC(C)C(=O)NC(Cc4c[nH]c5ccc(O)cc45)C(=O)O)ccc23)cc1 (centres undefined) was read as JMJD2A Tudor inh -27%, ALOX12 inh 16%, BAZ2B block 50µM*, Sfp inh -4%, G9a block 50µM* and HP1b chromo inh 0%.
For N#Cc1cccc(CNC(=O)c2nccnc2N)c1 the results were ALOX12 inh -3%.
`C=CCN(CC=C)C(=S)Nc1ccc2nsnc2c1` gave JMJD2A Tudor inh 4%, ALOX12 inh inconclusive, BAZ2B block -11%, Sfp inh 13µM*, G9a block 18µM* and HP1b chromo inh 34%.
CCOC(=O)c1ccc2c(c1)[C@@H]1C=CC[C@@H]1[C@H](c1cccc(OC)c1OC)N2 was read as JMJD2A Tudor inh -19%, ALOX12 inh inconclusive, BAZ2B block -9%, G9a block -32%[59 µM] and HP1b chromo inh 11%.
